According to the supplement of paper PMC13380429:

Experiments:
[1] = system: Vero E6 infected with SARS-CoV-2; experiment: morphology score (similarity to uninfected cells); higher = more like uninfected cells; conditions: 24 h
[2] = system: Vero E6 infected with SARS-CoV-2; experiment: SARS-CoV-2 infection rate relative to infected DMSO; higher = more infection, active = 60 or less; conditions: 24 h

Row | SMILES | morphology score [1] | SARS-CoV-2 infection rate [2]
1 | Cn1c(N2CCCCS2(=O)=O)nc(C(=O)NCc2ccc(F)cc2)c(O)c1=O (10 µM) | 0.046 | 104% (inactive)
2 | CSc1ccc2c(c1)[C@H](N1CCN(C)CC1)Cc1ccccc1S2 (racemic) [metitepine] (0.833333 µM) | -0.0536 | 112% (inactive)
3 | Cc1csc(NC(=O)CSc2ccc(-c3ccccc3)nn2)n1 (10 µM) | 0.49 | 68.5% (inactive)
4 | O=C(NO)c1cnc(N2CCN(S(=O)(=O)c3ccc4ccccc4c3)CC2)nc1 (10 µM) | -0.145 | 115% (inactive)
5 | N#CC(C#N)=Cc1ccc(O)c(O)c1 [tyrphostin-AG-18] (10 µM) | 0.204 | 100% (inactive)
6 | CCNC(=O)[C@@H]1CCCN1C(=O)[C@H](CCCNC(=N)N)NC(=O)[C@H](CC(C)C)NC(=O)[C@@H](C)NC(=O)[C@H](Cc1ccc(O)cc1)NC(=O)[C@H](CO)NC(=O)[C@H](Cc1c[nH]c2ccccc12)NC(=O)[C@H](Cc1cnc[nH]1)NC(=O)[C@@H]1CCC(=O)N1 [alarelin] (10 µM) | -0.246 | 114% (inactive)
7 | CC(C)OC(=O)[C@H](C)N[P@](=O)(CO[C@H](C)Cn1cnc2c(N)ncnc21)Oc1ccccc1 [tenofovir-alafenamide] (10 µM) | -0.0883 | 106% (inactive)
8 | O=C1NS(=O)(=O)c2ccccc21 [saccharin] (10 µM) | -0.085 | 106% (inactive)
9 | Cc1ccc(C(C)C)c(O)c1 [thymol] (10 µM) | -0.0243 | 112% (inactive)
10 | COCCNC(=O)COc1ccc(OCCNC[C@H](O)COc2ccccc2)cc1 (10 µM) | 0.0156 | 102% (inactive)
11 | N#Cc1ccc(N2N=C3c4ccc(C(=O)O)cc4CC[C@@H]3[C@@H]2C2CCCC2)cc1Cl (10 µM) | -0.174 | 108% (inactive)
12 | COC(=O)N[C@H](C(=O)N1CCC[C@H]1C(=O)Nc1ccc([C@@H]2CC[C@@H](c3ccc(NC(=O)[C@@H]4CCCN4C(=O)[C@@H](NC(=O)OC)C(C)C)cc3)N2c2ccc(C(C)(C)C)cc2)cc1)C(C)C [ombitasvir] (10 µM) | 0.125 | 113% (inactive)
13 | CC(=O)N[C@@H](Cc1c[nH]c2ccccc12)C(=O)OCc1cc(C(F)(F)F)cc(C(F)(F)F)c1 (10 µM) | 0.31 | 93% (inactive)
14 | NC(=O)Cc1cccc(C(=O)c2ccccc2)c1N [nepafenac] (10 µM) | 0.0605 | 120% (inactive)
15 | CN[C@@H](C)CCC=C(C)C [isometheptene-mucate] (10 µM) | -0.0576 | 109% (inactive)
16 | Cc1cc(-c2nc(C(=O)Nc3cn(C4CCOCC4)nc3C(N)=O)co2)ccn1 (10 µM) | -0.166 | 118% (inactive)
17 | Cc1nn(C)c2nc(NNC(=O)Nc3cc(Cl)nc(Cl)c3)cc(C(C)C)c12 (10 µM) | 0.0785 | 108% (inactive)
18 | NC[C@H](O)c1ccc(O)c(O)c1 [norepinephrine] (10 µM) | -0.067 | 109% (inactive)
19 | O=C(Nc1ccc(CN2CCOCC2)cc1)c1ccc(-c2cccc(Cl)c2)o1 (10 µM) | 0.194 | 110% (inactive)
20 | CCCn1c(=O)c2[nH]cnc2n(-c2ccc(Cl)cc2)c1=O [arofylline] (10 µM) | 0.178 | 108% (inactive)
21 | CS(=O)(=O)c1ccc([C@@H](O)[C@@H](CF)NC(=O)C(Cl)Cl)cc1 [florfenicol] (10 µM) | -0.00265 | 96.5% (inactive)
22 | CCOC(=O)[C@H](C)C[C@@H](Cc1ccc(-c2ccccc2)cc1)NC(=O)CCC(=O)O [sacubitril] (10 µM) | 0.156 | 102% (inactive)
23 | CN1C[C@@H]2CN(c3ccc(-c4ccccc4)nn3)C[C@@H]2C1 (10 µM) | 0.149 | 91% (inactive)
24 | NCc1c[nH]c(=S)n1[C@H]1CCc2c(F)cc(F)cc2C1 [nepicastat] (10 µM) | -0.046 | 104% (inactive)
25 | CC1(C)CC(=O)C(C2C3=C(CC(C)(C)CC3=O)Oc3ccccc32)C(=O)C1 (centres undefined) (10 µM) | 0.28 | 98% (inactive)
26 | O=C(O)CCC/C=C\C[C@@H]1[C@@H](/C=C/[C@@H](O)COc2cccc(Cl)c2)[C@H](O)C[C@@H]1O (racemic) [cloprostenol-(+/-)] (10 µM) | -0.0265 | 110% (inactive)
27 | CNS(=O)(=O)CCc1ccc2[nH]cc(C3CCN(C)CC3)c2c1 [naratriptan] (10 µM) | 0.0727 | 104% (inactive)
